Most compounds without a hit are left out; they make up all but 2% or so of the library.
PAX8 inh HTS – inhibitors of PAX8 transcriptional activity in RMG-I cells. RMG-I TPO-luciferase reporter, SteadyGlo, 24 h. inhibition, % at 12.6 µM. 360,000 tested, 1.2% active. AID 652154;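 active means mean replicate inhibition at least 60% with every replicate also reaching 60%; inconclusive means only one of the two criteria is met; inactive means mean below 60% and not all replicates reaching 60%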;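 further: luciferase light reporting Pax8 driven TPO promoter activity; plate controls were median of neutral control wells for no effect and mitoxantrone controls for full effect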
LGR2 antag – Drosophila LGR2 receptor signaling inhibition. HEK293 LGR2, CRE-luciferase, bursicon-stimulated, 4 h. inhibition, % at 9.99 µM. 380,000 tested, 0.35% active;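 active means drop in luminescence signal, shown as inhibition above about 50% in the replicate tests, limit read from the data, passing the limit was not always enough; inconclusive means probably only some replicates passing the limit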;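 further: agonist challenge used bursicon conditioned medium at about half maximal strength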
KKLEB cytotox – reduces viability of KKLEB cystic fibrosis airway cells; KKLEB CF airway cells viability, ATPlite luminescence, overnight; active compounds read low; cells stimulated with P. aeruginosa culture filtrate; activity change (cytotoxicity), % at 5 µM; 360,000 tested, 0.36% active; AID 602141;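 active means corrected activity change at or below -50% at 5 µM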
CF NFkB inh – blocks PAF-induced NF-kB reporter in cystic fibrosis cells. KKLEB NF-kB-GFP reporter, GFP fluorescence overnight. inhibition, % at 5 µM. 360,000 tested, 0.86% active. AID 588850;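 active means at least 50% inhibition at 5 µM, scaled per plate between neutral and stimulator controls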;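 further: PAF is a Pseudomonas aeruginosa culture filtrate used as stimulus; plate controls were PAF-stimulated DMSO wells for no effect and unstimulated DMSO wells for full effect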
EWS-Fli block – EWS/Fli transcriptional activity inhibition; AID 651661; 350,000 tested, 0.67% active; inhibition, % at 12.6 µM; A673 NR0B1-luciferase reporter, viability-normalised;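 active means mean inhibition of at least 50% after viability correction, with every replicate also passing that limit; inconclusive means mean reaches 50% but only one of two replicates passes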;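 further: firefly luciferase signal divided by Alamar Blue viability fluorescence both relative to DMSO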
Shn3 3UTR inh – inhibitors of Schnurri-3 3'UTR reporter in osteoblasts. Clone20 osteoblast Shn3 3'UTR firefly luciferase, 24 h. inhibition, % at 12.5 µM. AID 588674. 360,000 tested, 0.52% active;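 active means mean inhibition of at least 75% with every replicate also reaching 75%; inconclusive means mean inhibition at least 75% but some replicate below; inactive means mean inhibition below 75%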;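 further: 0% = median of neutral control wells and 100% = pilot-screen positive control compound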
DNA binder FP – DNA binding small molecules. shares compounds with EWS-Fli block. salmon sperm DNA acridine orange fluorescence polarization. AC35, µM (series often up to 68 µM), inactives show at the highest dose activity change, negative = DNA binding. 640 tested, 2% active. AID 720586;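 active means fitted curve reaches a 35% signal fall AC35 below twice the sample's top valid tested dose, actives reach about 48 µM in these data; inactive means the rest, including activity in the rising direction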;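 further: lower polarization ratio signals compound binding to DNA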
* hit, by the source's call; ? = inconclusive; · = no result given.

SMILES | PAX8 inh HTS | LGR2 antag | KKLEB cytotox | CF NFkB inh | EWS-Fli block | Shn3 3UTR inh | DNA binder FP
COCCOC(=O)N1C(=O)[C@@]2(c3cc(C#CCC(C(=O)OC)C(=O)OC)ccc31)[C@H](c1ccccc1OCCO)N1[C@H](c3ccccc3)[C@H](c3ccccc3)OC(=O)[C@H]1[C@@H]2C(=O)N1CCN(c2ncccn2)CC1 | 14.4 | · | · | · | 60.8* | · | 0.8%
C[C@@H]1CN([C@H](C)CO)C(=O)c2cc(NC(=O)Nc3cccc4ccccc34)ccc2O[C@@H]1CN(C)Cc1ccc(C(=O)Nc2ccccc2N)cc1 | · | -8.5 | · | · | 28.6 | · | ·
COc1ccccc1-c1cn(CC[C@H]2CC[C@@H](NC(=O)C3CCCC3)[C@@H](CO)O2)nn1 | · | 24.7 | · | · | 57.5* | · | -15.6%
CN1c2ccc(-c3ccc(C#N)cc3)cc2[C@H]2[C@H](CCN2S(=O)(=O)c2cccc(F)c2)[C@H]1CO | ? | 29.8 | · | · | 60.0* | · | -12.1%
C[C@@H]1CN([C@@H](C)CO)C(=O)c2cccc(NS(=O)(=O)c3cccs3)c2O[C@H]1CN(C)S(=O)(=O)c1cn(C)cn1 | · | 23.1 | · | · | 5.8 | · | ·
CC(=NNc1ccc2ccccc2n1)c1ccccc1O | 31.5 | 94.8* | -37.1 | -34.9 | 74.0* | 17.9 | -15.1%
COc1ccc(C(=O)NCCNc2nc3cc(C)cc(C)c3cc2C#N)c(OC)c1 | 9.1 | 15.3 | · | · | 66.8* | · | -9.6%
Cc1cc2sc3ccc(C#CC4(O)CCCCC4)cc3c(=O)c2cc1C | 31.5 | · | -40.0 | -4.3 | 90.8* | 94.3* | 5.2%
O=C(N[C@@H]1CC[C@H](CCNS(=O)(=O)c2ccc(F)cc2)O[C@H]1CO)C1CCOCC1 | 0.4 | 9.8 | · | · | 9.8 | · | ·
CNc1cc(-n2nc(C)cc2-c2ccccc2)ncn1 | 11.3 | · | 9.2 | 2.8 | · | 2.0 | ·
CCC(=O)Nc1ccc2c(c1)C(=O)N(C)[C@@H]1CC[C@H](CC(=O)NCc3ccc(OC)cc3)O[C@@H]1CO2 | -2.4 | 15.0 | · | · | -2.5 | · | ·
Cc1cc(-c2nc3cc(F)ccc3s2)ccc1N | -4.9 | 64.2* | -30.0 | -53.2 | 73.8* | -10.3 | -1.3%
COc1ccccc1OCC(=O)NNC(=O)C1CCN(c2ncnc3sc(C)c(C)c23)CC1 | -6.0 | -11.4 | -18.3 | 0.4 | 5.8 | 13.7 | ·
CCCc1cc(=O)oc2c3c(c4c(c12)OC(C)(C)C=C4)OC(C)C(C)C3O (centres undefined) | · | · | -12.6 | 39.9 | 72.9* | 73.7 | 1.9%
Cc1ccc(OCCOC(=O)c2cc(S(=O)(=O)N3CCCCC3)ccc2N2CCOCC2)cc1 | -4.7 | -3.0 | -10.0 | 8.1 | 21.9 | 78.0 | ·
COC(=O)C(CC#Cc1ccc2c(c1)[C@]1(C(=O)N2)[C@H](c2ccc(OCCO)cc2)N2[C@H](c3ccccc3)[C@H](c3ccccc3)OC(=O)[C@H]2[C@@H]1C(=O)N1CCN(c2ncccn2)CC1)C(=O)OC | -22.3 | · | · | · | 76.2* | · | 2.6%
CC(=NNc1ccc2ccccc2n1)c1ccccn1 | 113.7* | 103.6* | · | · | 84.9* | · | 7.7%
C=C1CCC[C@]2(C)C[C@H]3OC(=O)C(CN[C@@H](C)c4ccccc4)[C@H]3CC12 (some centres undefined) | 26.8 | -2.4 | 4.3 | 13.3 | 21.5 | 18.2 | ·
CN(Cc1cnc2nc(N)nc(N)c2n1)c1ccc(C(=O)N[C@@H](CCC(=O)O)C(=O)O)cc1 | 48.0 | -4.4 | -16.4 | -36.1 | 64.0* | 63.2 | -2.6%
CCCCNC(=O)C(c1ccc(OCC(=O)OC)c(C(=O)OC)c1)N(CCOC)C(=O)CCCCCN1C(=O)NC(c2ccc(-c3ccccc3)cc2)C(C(=O)OCc2ccccc2)=C1C (centres undefined) | 36.8 | 3.9 | · | · | 58.8* | · | -3.8%
Nc1nc(=S)c2ncn([C@@H]3O[C@H](CO)[C@@H](O)[C@H]3O)c2[nH]1 | 97.3* | -4.6 | 15.0 | -10.2 | 52.6* | 19.1 | -13.2%
COc1ccc(S(=O)(=O)N2CC[C@@H]3[C@H](CO)Nc4ccc(-c5ccc(C#N)cc5)cc4[C@@H]32)cc1 | 51.0 | 0.5 | · | · | 56.7* | · | 4.7%
C/C=C/c1ccc([C@@H]2[C@H](CO)N(C(=O)c3ccccn3)C23CN(CCC(F)(F)F)C3)cc1 | 9.4 | 14.7 | · | · | 2.4 | · | ·
CC(=O)Nc1ccc(NS(=O)(=O)c2ccc(-c3cnc(C4CC4)o3)cc2)cc1 | 36.7 | 4.6 | -11.3 | -15.7 | · | 0.5 | ·
O=C(O)c1ccc(N/N=C/c2ccc(OC(=O)c3cccc(Cl)c3)cc2)cc1 | 86.1* | 79.8* | -4.2 | -1.4 | 64.1* | 19.0 | 4.5%
SMILES | PAX8 inh HTS | LGR2 antag | KKLEB cytotox | CF NFkB inh | EWS-Fli block | Shn3 3UTR inh | DNA binder FP
O=C(C[C@H]1C[C@@H]2c3cc(NC(=O)CC4CC4)ccc3O[C@@H]2[C@@H](CO)O1)NCc1cccc(F)c1 | · | -1.3 | · | · | -0.2 | · | ·
Cc1ccc(NC(=O)COC(=O)c2nn(-c3ccc(Cl)cc3)cc2O)cc1 | -96.5 | -22.5 | 4.3 | -12.5 | -2.0 | -46.5 | ·
C[C@@H]1CCCCO[C@@H](CN(C)Cc2ccncc2)[C@@H](C)CN([C@@H](C)CO)C(=O)c2cc(NC(=O)Nc3ccc(C(F)(F)F)cc3)ccc2O1 | 33.5 | 22.9 | · | · | -8.9 | · | ·
Cc1nn(-c2ccc(F)cc2)c2nc(N)c(C#N)c(-c3ccc(O)c(O)c3)c12 | 51.6 | -3.6 | -1.3 | 9.6 | 57.1* | 16.2 | 3.0%
CCC(=O)Nc1ccc2c(c1)C(=O)N(C)C[C@@H](OC)[C@@H](C)CN(C(=O)Cc1ccccn1)[C@H](C)CO2 | -14.4 | -2.7 | · | · | -6.5 | · | ·
O=C(C1CCCC1)N1CC2(C1)[C@H](c1ccccc1)[C@@H](CO)N2CCC(F)(F)F | · | -6.1 | · | · | -4.5 | · | ·
COc1ccccc1CN1[C@@H]2c3cccc(=O)n3C[C@@H]2[C@@H](CO)[C@@H]1C(=O)NCc1ccccc1 | -2.8 | 0.9 | · | · | 0.7 | · | ·
CC(=O)c1ccc(N=C2C(=O)Nc3ccccc32)cc1 | 6.3 | -2.6 | -5.2 | 23.9 | 54.3* | 2.3 | -8.9%
CN(C)S(=O)(=O)c1ccc(C(=O)Nc2nnc(SCC(=O)NCC3CCCO3)s2)cc1 (centres undefined) | -46.4 | 21.3 | 5.3 | -20.9 | · | 6.7 | ·
C[C@H](CO)N1C[C@H](C)[C@H](CN(C)C(=O)NC2CCCC2)Oc2ncc(-c3cccnc3)cc2C1=O | · | -6.5 | · | · | -6.9 | · | ·
Cc1ccc(S(=O)(=O)Nc2ccc3c(c2)C(=O)N([C@H](C)CO)C[C@@H](C)[C@H](CN(C)S(=O)(=O)c2ccc(Cl)cc2)OCCCC[C@@H](C)O3)cc1 | 56.9 | 10.1 | · | · | 22.6 | · | ·
COc1ccccc1NC(=O)N1[C@@H]2CNC[C@H]1[C@@H]2c1ccc(-c2ccc(C#N)cc2)cc1 | -4.9 | 19.2 | · | · | 54.0* | · | -15.9%
COC(=O)c1cccc(NC(=O)Nc2ccc(Cl)c(Cl)c2)c1 | · | -18.0 | -16.6 | 12.5 | 2.3 | 12.6 | ·
Nc1nc2ncc(CNc3ccc(C(=O)N[C@@H](CCC(=O)O)C(=O)O)cc3)nc2c(=O)[nH]1 | · | · | 8.4 | -16.1 | 0.3 | 2.3 | ·
COc1cccc(S(=O)(=O)Nc2ccc3c(c2)[C@@H]2C[C@@H](CC(=O)N(C)C)O[C@H](CO)[C@@H]2O3)c1 | · | 8.7 | · | · | -4.0 | · | ·
O=C1CN(Cc2ccc(F)cc2)C[C@@H]2[C@@H](c3ccc(Br)cc3)[C@H](CO)N12 | 0.8 | 9.0 | · | · | -15.3 | · | ·
COc1ccc2c3c([nH]c2c1)[C@H](CO)N(C(=O)C1CC1)CC31CCN(S(C)(=O)=O)CC1 | · | -11.1 | · | · | 3.9 | · | ·

Screens deposited in PubChem BioAssay by several laboratories.
